Screens deposited in PubChem BioAssay by several laboratories.
An excerpt weighted towards active compounds, which were near 7% of everything screened.
rCAG binder: binders of r(CAG) RNA repeats, primary screen, biochemical, fluorescence | r(CAG) RNA repeat, TO-PRO-1 dye displacement fluorescence | inhibition, % at 3 µM | hit rate 1.3% among 370,000;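 active means inhibition above the plate cutoff, the mean of all test compounds on that plate plus 3 SD, cut at about 35% in these data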;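 further: 0% = DMSO alone and 100% = 100 µM mitoxantrone as full dye displacement; higher means more dye released from RNA so lower well fluorescence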
proKLK7 act: proKLK7 zymogen activators, primary screen, biochemical, fluorescence intensity | Kallikrein-7 (Homo sapiens), P49862 | purified proKLK7, EDANS-DABCYL substrate fluorescence; 100% is mature enzyme control, 0% vehicle | activation, % at 7 µM | hit rate 0.9% among 370,000;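 active means activation above the mean of all tested compounds plus 3 SD, computed per campaign excluding outliers beyond control limits, cut at about 13% in these data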
NR3A LBD binder: binders of NR3A ligand-binding domain, primary screen, biophysical, differential scanning fluorimetry, uHTS; Glutamate receptor ionotropic, NMDA 3A (GRIN3A) ligand-binding domain; NR3A LBD differential scanning fluorimetry, Tm shift; 0% = protein alone, 100% = glycine-bound protein; Tm shift relative to glycine control, % at 25 µM; hit rate 2.5% among 340,000; AID 1259313, 2017;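 active means melting temperature shift of at least 10% of the positive control shift, at one fixed dose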
AHR act: AHR activators, primary screen, cell-based, luminescence, luciferase reporter, human; AHR-responsive luciferase reporter cells; activation, % at 5 µM; Aryl hydrocarbon receptor (Homo sapiens), P35869; hit rate 2.5% among 320,000; in the data active means activation above about 47%;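 further: 0% = vehicle wells and 100% = reference agonist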
ADAM10 inh: human ADAM10 inhibitors, primary screen, biochemical, QFRET, HTS; hit rate 0.62% among 370,000; AID 720582, 2013; Disintegrin and metalloproteinase domain-containing protein 10 (Homo sapiens), O14672; recombinant ADAM10, EDANS/DABCYL FRET peptide cleavage, 3 h; inhibition, % at 7 µM;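 active means inhibition above a per-campaign cutoff equal to the mean of compounds falling between control-based bounds plus 3 SD, cut at about 20% in these data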;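 further: 0% = DMSO wells while the 100% control is not disclosed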
ADAM17 inh: ADAM17 inhibitors, primary screen, biochemical, QFRET | Disintegrin and metalloproteinase domain-containing protein 17 (Homo sapiens), P78536 | recombinant ADAM17, EDANS/DABCYL FRET peptide cleavage | inhibition, % at 6.95 µM | hit rate 0.83% among 370,000 | AID 720648, 2013;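 active means inhibition above the mean of compounds lying between control limits plus 3 SD, set per campaign, cut at about 8.5% in these data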;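 further: 0% = DMSO-only wells as the low control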
Target sequence (P78536 215-824 limits assumed): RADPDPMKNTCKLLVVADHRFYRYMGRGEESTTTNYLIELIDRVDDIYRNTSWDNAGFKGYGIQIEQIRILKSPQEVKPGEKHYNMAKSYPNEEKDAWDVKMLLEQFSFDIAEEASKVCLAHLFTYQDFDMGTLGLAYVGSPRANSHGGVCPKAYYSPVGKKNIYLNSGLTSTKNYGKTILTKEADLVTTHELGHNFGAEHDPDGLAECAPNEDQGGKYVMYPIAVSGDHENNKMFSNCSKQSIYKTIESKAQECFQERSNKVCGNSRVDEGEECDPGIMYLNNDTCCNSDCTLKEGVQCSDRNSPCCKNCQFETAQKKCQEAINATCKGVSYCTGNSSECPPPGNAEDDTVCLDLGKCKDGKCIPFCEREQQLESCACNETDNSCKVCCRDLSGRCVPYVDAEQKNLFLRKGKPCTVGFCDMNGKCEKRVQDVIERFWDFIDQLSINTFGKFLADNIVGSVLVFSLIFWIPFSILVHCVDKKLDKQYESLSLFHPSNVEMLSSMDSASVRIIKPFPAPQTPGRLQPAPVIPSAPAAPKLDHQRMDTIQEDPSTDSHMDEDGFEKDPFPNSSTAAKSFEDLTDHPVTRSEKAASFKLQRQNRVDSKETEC
rCAG bind conf: small molecules binding CAG repeat RNA – biochemical, fluorescence, confirmation; AID 652065, 2013; shares compounds with rCAG binder; inhibition, % at 3 µM; r(CAG) RNA repeat, TO-PRO-1 dye displacement fluorescence; hit rate 70% among 4,300;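 active means inhibition above a per-plate cutoff, the mean inhibition of sample wells plus 3 SD, cut at about 35% in these data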;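 further: loss of TO-PRO-1 fluorescence as compound displaces dye from 1x1 AA loop RNA; 0% = DMSO only wells and 100% = 100 µM mitoxantrone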
dCAG dye counter: displacement of TO-PRO-1 from CAG DNA duplex, counter-screen for rCAG RNA repeat binder project, biochemical, fluorescence, TO-PRO-1 dye, d(CAG) DNA oligo; shares compounds with rCAG binder; d(CAG) DNA oligo TO-PRO-1 dye displacement; inhibition, % at 3 µM; hit rate 94% among 4,300; AID 652068, 2013;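 active means inhibition above its plate's cutoff, the mean test-well inhibition plus 3 SD, cut at about 4.8% in these data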;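 further: 0% = DNA dye mix with DMSO and 100% = 100 µM mitoxantrone; hits displace the dye from DNA and so lower well fluorescence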
proKLK7 act conf: proKLK7 zymogen activators, confirmation, biochemical, fluorescence intensity, triplicate | shares compounds with proKLK7 act | purified proKLK7, EDANS-DABCYL substrate fluorescence; scaled: vehicle 0, mature enzyme 100 | activation, % at 7 µM | hit rate 68% among 3,200;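 active means activation, as change over the incubation, above the mean of all tested compounds plus 3 SD, cut at about 13% in these data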
EDANS-DABCYL int: EDANS-DABCYL substrate optical interference, artefact control for kallikrein-7 zymogen activator project, biochemical, fluorescence intensity, high throughput. shares compounds with proKLK7 act. no enzyme, 4 h; solvent 0%, active enzyme control 100%. activation, % at 7 µM. hit rate 80% among 3,200;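 active means activation above the all-compound mean plus 3 SD, ignoring values outside control-based bounds, cut at about 4.8% in these data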;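 further: value is the 4 h activation minus the activation read at time zero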
ADAM10 confirm: human ADAM10 inhibitors, confirmation, biochemical, QFRET, triplicate | shares compounds with ADAM10 inh | ADAM10 QFRET peptide cleavage, EDANS fluorescence | inhibition, % at 6.95 µM | hit rate 1% among 2,100;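 active means inhibition above about 20% chosen separately for each screening run, limit read from the data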;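 further: 0% = DMSO wells and 100% = marimastat wells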
ADAM17 ctr: ADAM17 inhibitors, counter-screen for ADAM10 exosite inhibitor project, biochemical, QFRET, high throughput; shares compounds with ADAM10 inh; hit rate 0.5% among 2,100; inhibition, % at 6.95 µM; ADAM17 QFRET peptide cleavage, EDANS fluorescence; AID 743214, 2013;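 active means mean triplicate inhibition above the solvent-only control wells' mean plus 3 SD, cut at about 12% in these data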;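 further: 0% = DMSO wells and 100% = marimastat wells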
* = called active by the depositor; i = inactive; nt = no result shown.

SMILES | rCAG binder | proKLK7 act | NR3A LBD binder | AHR act | ADAM10 inh | ADAM17 inh | rCAG bind conf | dCAG dye counter | ADAM10 confirm | ADAM17 ctr | others
O=S(=O)(O)c1ccc(N2N=C(c3ccccc3)CC2c2ccccc2)cc1 (stereo not given) | 79* | 56* | 0 | -1 | i | i | 56* | 19* | nt | nt | proKLK7 act conf=72*;EDANS-DABCYL int=66*
O=C(Cc1cccc2ccccc12)Nc1cc(Cl)ccc1C(=O)O | 46* | 0 | 4 | 4 | 23* | 4 | 35* | 8.1* | 1 | 0
O=C(O)c1ccc(-c2nc(-c3ccccc3)c(-c3ccccc3)[nH]2)cc1 | 36* | 46* | -13 | -1 | i | i | 36* | 6.0* | nt | nt | proKLK7 act conf=79*;EDANS-DABCYL int=81*
CN[C@H]1C[C@H]2c3[nH]c4c(-c5ccccc5)cccc4c3CCN2C[C@H]1[C@H](C)O | 5 | 1 | nt | nt | -81 | -16 | nt | nt | nt | nt
O=S(=O)(Nc1cc(S(=O)(=O)N2CCCC2)ccc1O)c1ccc(Cl)s1 | 30 | 0 | -6 | nt | -1 | 1 | nt | nt | nt | nt
Cn1c2ccccc2c2nnc(SCC(=O)NC3CCCC3)nc21 | 4 | 0 | -2 | -1 | 4 | 0 | nt | nt | nt | nt
Cc1ccc(S(=O)(=O)N2[C@@H](c3ccc(Cl)cc3)C(C(=O)O)=CC[C@H]2c2ccc(C(C)C)cc2)cc1 | 83* | 0 | -5 | -3 | 21* | 1 | 89* | 61* | 1 | 0
COc1ccc(Nc2nc(-c3ccccc3O)nc3ccccc23)cc1 | 38* | -68 | 34* | 18 | 21* | 5 | 21 | 6.9* | 10 | 3
CCOC(=O)c1ccc(N2C(=O)c3n[nH]c(-c4ccco4)c3C2c2cccc([N+](=O)[O-])c2)cc1 (stereo not given) | 74* | 0 | 24* | 3 | 33* | 7 | 19 | 14* | 6 | 2
CCOC(=O)[C@]12CCCCC/C=C\1N(CCc1ccc(Cl)cc1)C(=O)[C@H]2CC(=O)NCc1cccc2ccccc12 | 7 | 0 | nt | nt | 6 | 5 | nt | nt | nt | nt
O=[N+]([O-])c1cc(S(=O)(=O)Nc2cccc(C(F)(F)F)c2)ccc1-n1nnc2ccccc21 | 78* | 0 | 19* | -1 | 23* | 6 | 69* | 33* | -1 | 0
CN(C)c1ccc2nc3ccc(=O)cc-3sc2c1 | 35* | 54* | nt | nt | -56 | -16 | 31 | 12* | nt | nt | proKLK7 act conf=143*;EDANS-DABCYL int=133*
NNC(=O)c1cc(C2CC2)nc2ccc(Br)cc12 | 8 | -1 | 2 | nt | 7 | 2 | nt | nt | nt | nt
O=CN1CCN(C(=O)C2CCN(c3ncnc4c3sc3cccc(F)c34)CC2)CC1 | 6 | 1 | nt | nt | -34 | -9 | nt | nt | nt | nt
Cc1cc(C(=O)O)c2ccccc2n1 | -2 | 0 | -1 | 1 | -1 | 4 | nt | nt | nt | nt
Cn1c(=O)c2cc(NC(=S)NC3CCCCC3)ccc2n1-c1ccccc1 | 4 | -14 | nt | nt | -473 | -130 | nt | nt | nt | nt
O=C(NNc1ccnc2cc(Cl)ccc12)C1CCCCC1 | 3 | 0 | 2 | 13 | 2 | -5 | nt | nt | nt | nt
O=C(NC1=N[C@@]2(C=C3CCCCC3n3c(=O)n(-c4ccccc4)c(=O)n32)[C@H](Cc2ccccc2)N1Cc1ccccc1)c1ccccc1 (stereo not given in full) | 56* | 0 | nt | nt | 20* | 9.7* | 53* | 20* | 9 | 6
CCN(CC)C(=O)c1csc(Nc2ccc(C)cc2)n1 | -3 | 0 | 0 | 2 | -4 | -6 | nt | nt | nt | nt
COc1ccc(C(=O)COC(=O)/C=C/c2ccc(S(=O)(=O)Nc3cccc(S(N)(=O)=O)c3)cc2)cc1 | 46* | 0 | 11* | 2 | 21* | 6 | 60* | 20* | 0 | 0
Cc1ccc(-c2cc(C(=O)N=Nc3c(O)[nH]c4ccccc34)[nH]n2)cc1C | 27 | 0 | nt | nt | 0 | 0 | nt | nt | nt | nt
O=C(CCN1C(=O)S/C(=C\c2cccs2)C1=O)Nc1nccs1 | 1 | 0 | 1 | 2 | -11 | -9 | nt | nt | nt | nt
Cc1ccc(-n2nc(C)c3c2NC2=C(C(=O)CC(C)(C)C2)C3c2ccccc2OCC(=O)O)cc1 (stereo not given) | 37* | 44* | 0 | -1 | i | -243 | 41* | 9.4* | nt | nt | proKLK7 act conf=33*;EDANS-DABCYL int=35*
Cc1ccc(C2(c3ccc(C)cc3)CC2C(=O)Nc2ccc([N+](=O)[O-])cc2O)cc1 (stereo not given) | 66* | 0 | 1 | 59* | 42* | 19* | 62* | 29* | 11 | 4
Oc1ccc(Cl)cc1Sc1cc(Cl)ccc1O | 38* | 1 | 25* | nt | 25* | 6 | 43* | 12* | 8 | 2
COC(=O)c1cc(-c2c(C)noc2C)c(=O)n2c1CCC2 | 1 | 0 | nt | nt | 1 | 0 | nt | nt | nt | nt
